The structures appear in SMILES notation. Values joined by “and” are separate entries in the source; they are usually repeats but may differ in a detail not shown here. Equal values may be shown once. Results filed as inconclusive are left out. Values without a mark were called inactive. Active and inactive are the calls of the source. The call rests on the fitted dose curve; in most records, active means well fitted curve in the direction sought with a large enough effect; inconclusive means small, poorly fitted or top-dose-only effect, or another doubt; inactive means no such curve, though single readings can be large; an effect the other way counts as inactive or inconclusive.

The nature of experiment [1]: Viability qHTS for spleen associated tyrosine kinase inhibitor (SYKi) naive MV4-11 cells (AID 1963823). Further: nearly all actives have a fitted effect of over 40% in size. Further: potency means the concentration at half of the fitted maximal effect. The gist of the method:
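Seeding of 500 SYKi-naive MV4-11 cells per well onto pre-dispensed compounds preceded a 72 hr incubation at 37 C. Luminescent CellTiter-Glo signal, read after 10 min at room temperature, reflected viable cells.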

The nature of experiment [2]: Viability qHTS for spleen associated tyrosine kinase inhibitor (SYKi) drug resistant MV4-11 cells (AID 1963824). Further: nearly all actives have a fitted effect of over 35% in size. Further: potency means the concentration at half of the fitted maximal effect. Summed up: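 CellTiter-Glo luminescence, read 10 min after reagent addition, reports viability after a 72 hr compound exposure. Cells are an MV4-11 line made resistant to SYK inhibition, seeded at 500 per well onto compound-containing plates.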
A short description of experiment [3]: Quantitative highthroughput screen to assess conditional lethalithy of NOMO1 cells grown in RPMI1640 with untreated serum (RPMI+s) (AID 1963876).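 Further: 100% = DMSO wells and 0% = empty wells without cells; nearly all actives have a fitted effect of over 35% in size.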 The gist of the method:
(§1)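 Each medium arm—HPLM with 10% dialyzed FBS, or RPMI1640 with 5 mM glucose and 10% untreated or dialyzed FBS—was screened against an 11-point, 3-fold compound titration for 48 h at 37 °C, with CellTiter-Glo luminescence as endpoint.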

Experiment [4] is described as follows: Quantitative highthroughput screen to assess conditional lethalithy of NOMO1 cells grown in Human Plasma-Like Medium with dialyzed fetal bovine serum (HPLM+ds) (AID 1963878). Further: nearly all actives have a fitted effect of over 35% in size. Further: potency means the concentration at half of the fitted maximal effect.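 On Viability: 100% = DMSO wells and 0% = empty wells on each plate.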 Summed up: as §1
The nature of experiment [5]: Quantitative highthroughput screen to assess conditional lethalithy of P12 Ichikawa cells grown in RPMI1640 with dialyzed fetal bovine serum (RPMI+ds) (AID 1963880).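 Further: 100% = DMSO wells and 0% = empty wells on each plate; nearly all actives have a fitted effect of over 35% in size.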 As to conditions: Potency: P12-Ichikawa viability. The gist of the method: as §1
A short description of experiment [6]: Quantitative highthroughput screen to assess conditional lethalithy of SEM cells grown in Human Plasma-Like Medium with dialyzed fetal bovine serum (HPLM+ds) (AID 1963882). The gist of the method: as §1
Experiment [7] is described as follows: Quantitative highthroughput screen to assess conditional lethalithy of SEM cells grown in RPMI1640 with unreated serum (RPMI+s) (AID 1963883). Further: nearly all actives have a fitted effect of over 35% in size. Further: potency means the concentration at half of the fitted maximal effect.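 On Viability: 100% = DMSO wells and 0% = empty wells without cells.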 Summed up:
as §1

The nature of experiment [8]: Quantitative highthroughput screen to assess conditional lethalithy of SEM cells grown in RPMI1640 with dialyzed fetal bovine serum (RPMI+ds) (AID 1963884). The gist of the method: as §1
Experiment [9] can be described thus: Cellular viability qHTS for adrenocortical cancer (ACC) cell line SW-13 (AID 1963989). Further: nearly all actives have a fitted effect of over 65% in size. Further: potency means the concentration at half of the fitted maximal effect.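 On activity (max response): cells grown in serum-free medium with ITS supplement; on the % scale 0 is the no-effect control and ±100 the full control effect.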 The note with it: SW-13 ACC cells viability, CellTiter-Glo, 48 h; activity (max response): stronger effect = lower value. Summed up: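 48 h treatment, SW-13 in ITS/DMEM serum-free; doses up to 46 uM; readout CellTiter-Glo luminescence; curve fit four-parameter logistic.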
The nature of experiment [10]: Quantitative highthroughput screen to assess conditional lethalithy of NOMO1 cells grown in RPMI1640 with dialyzed fetal bovine serum (RPMI+ds) (AID 1963877).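 Further: series mostly up to about 46 µM; 100% = DMSO control wells and 0% = empty wells; nearly all actives have a fitted effect of over 30% in size.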 Summed up:
as §1

A short description of experiment [11]: Quantitative highthroughput screen to assess conditional lethalithy of P12 Ichikawa cells grown in Human Plasma-Like Medium with dialyzed fetal bovine serum (HPLM+ds) (AID 1963879). The note with it: Potency: viability. Summed up:
as §1

Experiment [12] in a line: Cellular viability qHTS for adrenocortical cancer (ACC) cell line NCI-H295R (AID 1963990).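 Further: 0% = DMSO only wells and -100% = full killing with cytotoxic reference compound; nearly all actives have a fitted effect of over 60% in size.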 Summed up: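 Compound titrations (up to 46 uM final) are applied to NCI-H295R cultures for 48 h at 37C. Viable cell number is estimated by CellTiter-Glo signal, normalised to DMSO and doxorubicin controls.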
For orientation: qHTS replaces the single test concentration by a dilution series.

Experiment [13] is described as follows: Quantitative highthroughput screen to assess conditional lethalithy of P12 Ichikawa cells grown in RPMI1640 with untreated serum (RPMI+s) (AID 1963881). The note with it: Potency: viability. The gist of the method:
as §1

Regarding `CCCCCCCCC(=O)NCc1ccc(O)c(OC)c1`, the Potency entry in [1] and in experiment [2] was “inactive” throughout.
Consider `NCC1(CC(=O)O)CCCCC1`, for which the Potency result in experiment [1], in experiment [2], in experiment [3], in [4], in [5] and in [6] was “inactive” each time. Also, the Potency entry in [7] and in [8] was “inactive” in each case. Also, the activity (max response) in [9] is 12.5% and -5.41%.
Consider `COc1ccc2c(c1)[nH]c1c(C)nccc12`, for which the Potency was 13 µM (active) in [1] and 14.6 µM (active) in experiment [2].
`CCOP(=O)(OCC)C(C)NC(=O)N(CCCl)N=O` (stereo not drawn): the Potency result in experiment [1], in experiment [10], in experiment [4], in experiment [11] and in experiment [12] was “inactive” each time. Moreover, the Potency in experiment [2] is 16.6 µM (active). In addition, in [9], the activity (max response) was 3.2%.
Take `CN1CCN(C(=O)O[C@H]2c3nccnc3C(=O)N2c2ccc(Cl)cn2)CC1`: the Potency result in [1], in experiment [2], in experiment [3], in [10] and in experiment [12] was “inactive” throughout. Also, the activity (max response) in experiment [9] was 9.33%.
As to `Oc1ccc2[nH]cc(CCCCN3CC=C(c4ccccc4)CC3)c2c1`, the Potency in experiment [1] is 8.41 µM (active); in [2], 10.6 µM (active).
Consider `C=C(C)[C@@]12O[C@@H]1[C@@]1(C)C(=CC2=O)CC[C@@H](OC(C)=O)[C@@H]1C`, for which the Potency in [1] and in [2] was 2.31 µM (active) throughout.
For the compound `CC1=CC(=O)[C@@H](O)[C@@]2(C)C1C[C@H]1OC(=O)[C@H](O)[C@@]3(O)[C@@H](C)[C@@H](O)[C@H](O)C2[C@@]13C` (stereo partly drawn), the Potency in experiment [1] was 2.02 µM (active); in experiment [2] it was 1.8 µM (active).
`CCCN1CCO[C@H]2c3cc(O)ccc3OC[C@@H]21`: the Potency entry in experiment [1] and in experiment [2] was “inactive” in each case.
Turning to `CO[C@H]1[C@H](O)[C@H](O[C@H]2CC[C@]3(C)C4CC[C@]5(C)[C@H](C6=CC(=O)OC6)CC[C@]5(O)C4CC[C@@H]3C2)O[C@@H](C)[C@@H]1O` (stereo partly drawn), the figures for the Potency in [1] and in experiment [2] were 0.0252 µM (active) and 0.0112 µM (active), respectively.
`Cc1cccc(C)c1NC(=O)CN1CCCC1=O`: the Potency result in experiment [1], in [2], in experiment [10], in experiment [4], in [11] and in experiment [13] was “inactive” in each case. In experiment [12], the Potency result was “inactive”. In experiment [9], the activity (max response) is -5.06% and 4.95%.
As for `CO[C@@H]1[C@H](O)[C@@H](O[C@@H]2C[C@H]3CC[C@@H]4C(CC[C@]5(C)[C@@H](C6=CC(=O)OC6)CC[C@]45O)[C@@]3(C)[C@H](O)C2)O[C@H](C)[C@@H]1O` (stereo partly drawn), the Potency in experiment [1] is 0.0632 µM (active); in experiment [2], 0.0282 µM (active).
The like results for `Clc1ccc(CO/N=C(\Cn2ccnc2)c2ccc(Cl)cc2Cl)c(Cl)c1` were, in that order, 13.3 µM (active) and 9.44 µM (active).
Turning to `CC(NC(C)(C)C)C(=O)c1cccc(Cl)c1` (stereo not drawn), the Potency result in experiment [1], in experiment [2], in experiment [10], in [11] and in [12] was “inactive” in each case. The Potency in experiment [4] was 5.9 µM (active). In [9], the activity (max response) was 8.14% and 1.12%.
On to `CCc1[nH]c2ccc(OC)cc2c1CCN(C)C`, for which the Potency in experiment [1] was 10.3 µM (active). For the same compound, the Potency entry in experiment [2] is “inactive”.
Regarding `COC[C@H]1OC(=O)c2coc3c2[C@@]1(C)C1=C(C3=O)[C@@H]2CC[C@H](O)[C@@]2(C)C[C@@H]1OC(C)=O`, the Potency is 11.6 µM (active) in experiment [1], 14.6 µM (active) in experiment [2] and 13.2 µM (active) in experiment [4]. For the same compound, in experiment [10], the Potency result was “inactive”.
As for `C[C@]12CC[C@H](O)C[C@H]1CC[C@@H]1[C@@H]2[C@H](O)C[C@]2(C)[C@@H](c3ccc(=O)oc3)CC[C@]12O`, the Potency in experiment [1] was 0.0184 µM (active); in experiment [2] it was 0.0146 µM (active).
As to `COC[C@H]1OC(=O)c2coc3c2[C@@]1(C)C1=C(C3=O)C2CCC(=O)[C@@]2(C)C[C@H]1OC(C)=O` (stereo partly drawn), the Potency in experiment [1] was 14.6 µM (active) and 3.32 µM (active); in experiment [2], 16.4 µM (active) and 3.72 µM (active). The Potency entry in experiment [3], in experiment [10], in experiment [4], in [11] and in [13] was “inactive” throughout.
In the case of `O=C(N[C@H]1CN2CCC1CC2)c1ccc(Cl)cc1`, the Potency entry in experiment [1], in experiment [2], in [10], in experiment [11], in experiment [5] and in experiment [6] was “inactive” each time. For the same compound, the Potency entry in [8] and in experiment [12] was “inactive” in each case. For the same compound, in experiment [9], the activity (max response) is 3.8%.
As for `CN[C@@H]1Cc2cccc3[nH]c(=O)n(c23)C1`, the Potency entry in experiment [1], in experiment [2], in experiment [11], in experiment [5], in experiment [6] and in experiment [8] was “inactive” each time. The Potency entry in [12] is “inactive”. The activity (max response) in experiment [9] was -9.99%.
Turning to `COc1cc(CC(C)N)c(OC)cc1Br` (stereo not drawn), the Potency in experiment [1] is 12.7 µM (active); in experiment [2], 11.3 µM (active). The activity (max response) in [9] was -4.97%.
Regarding `CN(C)c1cc2c(cc1Sc1nc3c(N)nccc3n1CCNCC(C)(C)C)OCO2`, the Potency in experiment [1] was 0.186 µM (active); in experiment [2], 184 nM (active) and 235 nM (active); in experiment [9] it was 1.41 µM (active).
For the compound `CC(C)(C)NCC(O)c1ccccc1Cl` (stereo not drawn), the Potency result in experiment [1] and in experiment [2] was “inactive” in each case. Also, in [9], the activity (max response) is 3.76%.
`Clc1cccc(SC2CCNCC2)n1`: the Potency result in experiment [1] and in [2] was “inactive” in each case. Besides, in experiment [9], the activity (max response) is 3.75%.
In the case of `COC[C@@H](NC(C)=O)C(=O)NCc1ccccc1`, the Potency entry in experiment [1], in experiment [2], in experiment [6], in [8] and in [12] was “inactive” each time. The activity (max response) in experiment [9] is 8.1% and 13.7%.
As to `CNC(=O)N1N=C(c2ccc(N)cc2)c2cc3c(cc2CC1C)OCO3` (stereo not drawn), the Potency was 1.84 µM (active) in [1], 2.31 µM (active) in experiment [2] and 8.33 µM (active) in experiment [7].
